# Measured values reported in ChEMBL document CHEMBL3988442, “University of Dundee, Small-Polar-MMV Screening Library” (2021).
# The whole screen tested about 48,000 compounds, of which about 13,000 (27%) showed an effect of 50% or more. This is one part of the list.
# Test system: Wolbachia pipientis
# Assay: Anti-Wolbachia Cell-Based Screen
# Type: functional
# Design: scale not given: in the data most compounds retested in dose-response had high values
# Details: 5 µM
row,Compound,Percent Effect [%]
1,Cn1nccc1-c1ncc2c(c1C(=O)O)CCN(Cc1cccnc1)C2.O=C(O)C(F)(F)F.O=C(O)C(F)(F)F,-4.341
2,CNC(=O)c1cnc(/C=C/c2ccc(O)c(OC)c2)s1,0.2416
3,Cc1noc(C)c1CN1Cc2cnn(C)c2C(COCC2CC2)C1.O=C(O)C(F)(F)F.O=C(O)C(F)(F)F (stereo not drawn),-11.34
4,CCCn1ncc(C(=O)N2CCN(C3CCCC3)CC2)c1C,4.008
5,O=C(N[C@H]1CC[C@H](O)CC1)c1ccc2nc(-c3ccccc3)cn2c1,-19.25
6,CN(C)c1cc(C(=O)N2CCCC2c2cnn(C)c2)ccn1 (stereo not drawn),118.6
7,Cc1cc(CNc2cc(Cl)ccc2Cl)no1,-3.438
8,Cc1nccn1C1CCCN(C(=O)c2ccnc(-n3ccnc3)c2)C1 (stereo not drawn),102.3
9,CS(=O)(=O)N1C[C@@H]2COC[C@]2(C(=O)NCCc2cccs2)C1,-42.96
10,CC(C)(C)C(=O)N1CCN(Cn2nccc2-c2cccnc2)CC1,-27.57
11,CSCCC(=O)N1CCCC1c1ccsc1 (stereo not drawn),-16.09
12,CN1CCCC1CCn1ccnc1-c1nc2ccccc2[nH]1 (stereo not drawn),1.274
13,O=C(CNc1cc2c(cc1Cl)OCCCO2)NCc1ccc(F)cc1,5.92
14,CC(C)COC(C)C(=O)NCc1ccc(-n2cncn2)nc1 (stereo not drawn),-8.308
15,Cc1ccnc(NC(=O)CCNC(=O)c2ccccc2Cl)c1,8.062
16,Cc1n[nH]c(C)c1Sc1ccccc1NC(=O)N1CCOCC1,-5.626
17,CCn1nc(C)c2ccn(CC(=O)NC(C)C)c(=O)c21,83.24
18,CCOCCn1nc(C)cc1C(=O)N1CC[C@@](O)(COC)C(C)(C)C1,0.9121
19,Cl.O=C(OCC1CCCN1)c1cccc(NC(=O)c2ccco2)c1 (stereo not drawn),-13.38
20,Cn1c2ncccc2c(=O)n1CC(=O)Nc1ccc(F)c(F)c1,107.1
21,CC(Sc1nnc(C2CC2)n1CC(N)=O)c1ccc(F)c(Cl)c1 (stereo not drawn),-2.548
22,O=C(O)CCc1cc2n(n1)CCCN(C(=O)c1cc3ccccc3s1)C2,6.416
23,Cc1csc(C2CCCCN2C(=O)CN(C)Cc2ccccc2)n1 (stereo not drawn),-0.5019
24,CCNC(=O)C1CCN(c2cc(-c3ccccc3)nc3cc(C)nn23)C1 (stereo not drawn),-12.78

row,Compound,Percent Effect [%]
1,CC(=O)N1CCCC(Cc2cncc(Br)c2)CC1 (stereo not drawn),-3.498
2,O=C(O)C(F)(F)F.O=C(c1cnccn1)N1CCCC2(CCN(Cc3ccc(F)cc3)C2)C1 (stereo not drawn),8.086
3,CCCC(C)NCc1cnc(-c2cccc(C)c2)nc1 (stereo not drawn),4.812
4,CC(NC(=O)NCCCN1CCCC1=O)c1ccc(Cl)s1 (stereo not drawn),5.893
5,CCOc1ccc(-c2ccnc(COc3ccccc3)n2)cc1C(=O)O,-3.347
6,O=C(N[C@@H]1C[C@H]2CC[C@@H]1C2)C1(Oc2ccc(Cl)cc2)CCNCC1,5.083
7,CC(C)(C)C(NC(=O)CCS(C)(=O)=O)c1ccc(F)cc1F (stereo not drawn),7.431
8,COc1ncccc1-c1cc(C(N)=O)ccn1,12.1
9,CN(C)CC1CSCCCN1C(=O)c1ccc(-n2cccc2)cc1 (stereo not drawn),106.7
10,COCCN1C[C@@H]2CN(Cc3ccc(C)s3)CCC[C@]2(C(=O)O)C1.O=C(O)C(F)(F)F.O=C(O)C(F)(F)F,111.2
11,CCN1CCCC(c2c(-c3ccccc3)ncn2Cc2csc(N)n2)C1 (stereo not drawn),4.265
12,Cn1ccnc1C(=O)N[C@@H]1CN(Cc2cccs2)[C@@H]2CCCO[C@@H]21.O=C(O)C(F)(F)F,-0.1124
13,N[C@@H]1CCCN(C(=O)Cc2c[nH]c3ccccc23)[C@H]1c1ccccc1F,92.02
14,CCN1CC(C(=O)N2CC(Oc3ccccc3F)C2)CC1=O (stereo not drawn),-11.41
15,COCCN1CCC(CNCc2c[nH]nc2C(C)(C)C)CC1,88.21
16,COCc1cc(CNC(=O)c2c(C)c(C)cc(C)c2C)n[nH]1,-1.645
17,CCNC(=O)[C@@H]1C[C@@H](N)CN1C(=O)CCc1ccc(C)c(C)c1,-3.444
18,CCN(Cc1ccncc1)C(=O)C1COc2c(cccc2OC)C1 (stereo not drawn),-5.298
19,CCNc1cc2c(nn1)CCN(C(=O)C1COc3ccccc3O1)C2 (stereo not drawn),-8.562
20,CCOc1ccccc1-n1c(C2CCC2)n[nH]c1=O,114.1
21,CCOCC(O)CNc1cncc(Br)c1 (stereo not drawn),-4.889
22,CC(C)[C@@H]1CN(Cc2ccccc2C#N)C[C@H]1N(C)C,11.57
23,CO[C@@H]1CC[C@H]2[C@H]1OCCN2C(=O)c1ccc(C)nc1.O=C(O)C(F)(F)F,2.504
24,CCCN1CCCN(C(=O)C(CC)N2CCCC2=O)CC1 (stereo not drawn),-5.426

row,Compound,Percent Effect [%]
1,CCc1nc(C)c(C(=O)NCCNc2cnccn2)s1,1.537
2,CC(C)(C)C(=O)N1CCN(C(=O)Nc2cnn(CC(F)F)c2)CC1,14.61
3,O=C(O)C(F)(F)F.O=C(c1ccccc1F)N1C[C@H]2CCC[C@@]2(COCc2ccncc2)C1,-1.474
4,CC(C)c1nc(C2CCCN(C(=O)CN3CCCNC3=O)C2)no1 (stereo not drawn),6.733
5,Cc1cccc(NC2CCN(C(=O)Nc3cn[nH]c3)CC2)n1,110.2
6,CC(NC(=O)NCc1cc(Br)cs1)c1ccccn1 (stereo not drawn),100.4
7,Cn1cnc(S(=O)(=O)N2CCOCC2)c1Cl,-4.923
8,Cc1nc2ccccc2nc1CN1CCCC1Cn1cccn1 (stereo not drawn),15.41
9,COC(=O)c1ccc(CN2CCC(c3n[nH]c(C)n3)CC2)s1,96.4
10,CC(=O)N1CCCC1C(=O)N1CCC(=Cc2cccc(F)c2)CC1 (stereo not drawn),-11.75
11,O=C(C1CCCN(Cc2ccccc2)C1)N1CCc2sccc2C1 (stereo not drawn),14.78
12,COc1cccc(S(=O)(=O)CCNCCn2cccn2)c1,2.314
13,CC[C@@H](CO)Nc1nccc(-c2c[nH]c3cc(C(=O)OC)ccc23)n1,73.76
14,CCS(=O)(=O)N1CCC(Nc2c(F)cc(C#N)cc2F)CC1,12.27
15,Cc1ccn(-c2ccc(C(=O)N3CCCC(n4ccnc4)C3)cc2)n1 (stereo not drawn),4.214
16,COc1ccc(-n2ncc3c2NC(=O)CSC3C(C)C)cc1 (stereo not drawn),81.05
17,Cc1ccccc1C(=O)N1CCC2(CCC(C(=O)NCC3CC3)O2)CC1 (stereo not drawn),104
18,Cc1cc(NC(=O)CN2CCN(c3nccs3)C(C)C2)on1 (stereo not drawn),108.7
19,COc1cccc(OC)c1C(=O)N1CC(=O)N(C2CCC2)CC(O)C1 (stereo not drawn),125.2
20,CO[C@@H]1CCN(S(=O)(=O)c2cn(C)cn2)[C@H]1Cc1ccccc1,-1.543
21,CN(Cc1cccc(OCCO)c1)Cc1cccc2ncccc12,95.97
22,CC(C)OC(=O)N1CCC(c2nnc(Cn3ccnc3)n2C)CC1,96.34
23,CC(=O)N1CCCC1c1cccc(Cc2ccccc2F)n1 (stereo not drawn),1.098
24,CN(C)C(=O)CN1C[C@@H]2CC[C@H](C1)N(Cc1cc(F)ccc1F)C2,15.49

row,Compound,Percent Effect [%]
1,C1CC(NCc2nc(C3CC3)no2)CN(Cc2noc(C3CC3)n2)C1 (stereo not drawn),4.824
2,Cc1occc1C(=O)N1CCn2cnc(COCC3CC3)c2C1,-3.111
3,O=C1CCC(C(=O)NCc2nn(-c3ccccc3)c3c2CCC3)CN1 (stereo not drawn),1.199
4,O=C(CC1CCC2(CC1)CCN(Cc1cccnc1)CC2)N1CC=CC1.O=C(O)C(F)(F)F.O=C(O)C(F)(F)F,82.49
5,O=C(Nc1ccc(-c2ccccc2)cn1)C1CCCN1C(=O)C1CC1 (stereo not drawn),-4.535
6,CC(NCc1ccc(-c2ccc(Cl)cc2)o1)c1nnc2n1CCC2 (stereo not drawn),-12.12
7,CC(=O)NCC(=O)N1C[C@@H]2CC[C@H](Oc3ccccc3Cl)[C@@H]2C1,95.47
8,CN(Cc1ccccn1)C(=O)CNC(=O)N1CCc2ccccc2C1,97.17
9,Cc1cnc(C)c(N2CCCC(C/C=C/c3ccccc3)(C(=O)O)C2)n1 (stereo not drawn),-10.18
10,O=C(C1CCC1)N1CCN(Cc2ccsc2)[C@H]2CS(=O)(=O)C[C@H]21,-4.22
11,CCN(CC)C(=O)c1cc(C2CCCN2C)ccn1.O=CO (stereo not drawn),-4.853
12,CCc1ccc(C2CC(=O)Nc3n[nH]cc32)o1 (stereo not drawn),13.18
13,COCc1cnc2n1CCN(C(=O)c1ccc3ccccc3n1)C2C.O=C(O)C(F)(F)F (stereo not drawn),-39.11
14,Cc1noc(C)c1CN1CCc2nn(C(C)C)c(=O)cc2C1,-7.391
15,CC(=O)N1N=C(c2ccco2)OC1C(=O)NCCc1ccc(F)cc1 (stereo not drawn),117.3
16,O=C(N1CCCC(n2cncn2)C1)C1(c2cccc(F)c2)CCC1 (stereo not drawn),131.6
17,CCN(Cc1noc(C2CC2)n1)Cc1ccc(C#N)cc1F,-1.413
18,CN1CCC(CNC(=O)c2ccc(O)nc2)c2ccccc21 (stereo not drawn),-12.01
19,O=C(NC1CC1)C1CNCCN1C(=O)COc1ccc2c(c1)OCO2 (stereo not drawn),8.797
20,Cn1nccc1CCNC(=O)[C@H]1CNC[C@H](C(=O)N2CCCC2)C1,89.07
21,Cc1ccccc1SCC(=O)N[C@H]1CC[C@H](n2cnnc2)CC1,-8.466
